“And” between values parts separate entries of the source, which are not always exact repeats. Equal entries are not always repeated.

Sequence of Solute carrier family 2, facilitated glucose transporter member 1 (Homo sapiens) (P11166 whole entry): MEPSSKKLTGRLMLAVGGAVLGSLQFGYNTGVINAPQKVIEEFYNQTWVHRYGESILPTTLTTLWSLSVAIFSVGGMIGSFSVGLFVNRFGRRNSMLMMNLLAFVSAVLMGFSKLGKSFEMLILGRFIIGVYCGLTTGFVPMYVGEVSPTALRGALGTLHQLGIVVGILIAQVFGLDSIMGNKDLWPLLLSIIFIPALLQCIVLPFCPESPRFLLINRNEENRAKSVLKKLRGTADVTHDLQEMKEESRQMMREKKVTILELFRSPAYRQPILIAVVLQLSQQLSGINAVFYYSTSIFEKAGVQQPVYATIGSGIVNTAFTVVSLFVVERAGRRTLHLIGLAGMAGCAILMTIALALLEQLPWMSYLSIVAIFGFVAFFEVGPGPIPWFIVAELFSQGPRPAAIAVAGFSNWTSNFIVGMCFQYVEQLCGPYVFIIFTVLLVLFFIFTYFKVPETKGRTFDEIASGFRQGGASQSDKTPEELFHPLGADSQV

The test has as its target Solute carrier family 2, facilitated glucose transporter member 1 (Homo sapiens) (UniProt P11166). Put plainly: ST_JUDE_LEISH: Cytotoxicity at 2uM final concentration against transgenic Leishmania Mexicana promastigotes LmGLUT1 that are glucose transport deficient and complemented with the human glucose transporter GLUT1. Activity is measured by DNA content using SYBR green in vitro. Type of test: functional.
On to `CCC1(C)N=C(N)N=C(N)N1c1ccc(Cl)cc1` (stereo not given), for which the inhibition stood at 3.87%.
Take `CN1CC=C(c2c[nH]c3ccc(Sc4ccccc4)cc23)CC1`: the inhibition came to 1.74%.
The value for `CC(=O)Nc1ccc2[nH]cc(C3CCN(CC4CCC(NC(=O)/C=C/c5ccc(Cl)c(Cl)c5)CC4)CC3)c2c1` (stereo not given) was -0.34% and -0.54%.
On to `COC(=O)c1ccc(CC(C)NCC(O)c2cccc(I)c2)cc1` (stereo not given), for which the inhibition is -0.53%.
Regarding `Cc1cc2cc(CNCCc3ccccc3Br)ccc2nc1N`, the inhibition is 9.09%.
`Cc1ccc(CC(C)NCC(O)c2cccc(C(F)(F)F)c2)cc1F` (stereo not given): the inhibition was determined as 6.67%.
The value for `COc1ccc(C=CC(=O)NC2CCC(CN3CCC(c4c[nH]c5ccccc45)CC3)CC2)cc1OC` (stereo not given) was 2.26% and 2.87%.
The value for `Cc1[nH]c2ccccc2c1C1=CCN(CC2CC2C(=O)c2ccccc2)CC1` (stereo not given) was 10.7%; that for `O=[N+]([O-])c1ccc(Oc2c(Cl)cc(S(=O)(=O)N3CCC(CN4CCC(c5c[nH]c6ccccc56)CC4)CC3)cc2Cl)c(Cl)c1` was 1.89%; that for `O=C(/C=C/c1cc(C(F)(F)F)ccc1F)NC1CCC(CN2CCC(c3c[nH]c4ccccc34)CC2)CC1` (stereo not given) was 6.52%.
The value for `O=C(C=Cc1ccc(F)c(Br)c1)NC1CCC(CN2CCC(c3c[nH]c4ccccc34)CC2)CC1` (stereo not given) was 0.26% and 5.78%.
Take `O=C(NC1CCC(CN2CCC(c3c[nH]c4ccccc34)CC2)CC1)[C@H]1Cc2ccccc2CN1` (stereo not given in full): the inhibition was determined as 1.47%.
With `COCC(=O)N(Cc1cccc(-c2ccc(CNCCc3ccccc3)cc2)c1)C1CCN(Cc2ccccc2)CC1`, the inhibition was determined as 3.83%.
On to `CCN(CC)CCN1C(=O)C(O)(c2ccccc2Cl)c2c1cc(C#N)cc2C(F)(F)F` (stereo not given), for which the inhibition worked out at 2.9%.
Regarding `CCCc1cc([C@@H](O)[C@@H]2C[C@@H]3CCN2C[C@@H]3CC)c2ccccc2n1`, the inhibition was -0.67%.
The value for `C=Cc1cc(OC)c2c(c1)c(=O)oc1c2cc(OC)c2c(O)ccc([C@H]3O[C@H]([C@H](C)O)[C@H](O)[C@H]3O)c21` was 12.1%; that for `CC[C@H]1CN2CC[C@H]1C[C@H]2[C@H](O)c1ccnc2ccc(O)cc12` was 0.99%.
The value for `O=C(NC1CCN(CC2(c3ccc(Cl)cc3)CCC2)CC1)c1cc[nH]n1` was 1.71%; that for `CCC1(C)CC(CCNCc2ccccc2O)(c2ccc(F)cc2)CCO1` (stereo not given) was 0.23%; that for `CC(Cc1ccc(OCCCCOc2ccccc2)cc1)NCCc1ccccc1Cl` (stereo not given) was 15%.
The value for `N#Cc1ccc(N(CC(=O)NCCc2ccccc2)CC2CC2)c2ccccc12` was 1.68%.
In the case of `CCc1ccc(CN2CCC(CN(C(=O)c3ccccc3)c3ccc(Cl)cc3)CC2)cc1`, the inhibition was 8.24%.
The value for `CC(C)CNCc1cccc(-c2ccc(CN(C(=O)Nc3ccccc3)C3CCN(Cc4ccccc4)CC3)cc2)c1` was 2.16%; that for `CCN(CC)CCOC(=O)C(OC)(c1ccccc1)c1ccccc1` was 0.95%.
The value for `Cc1cc(-c2ncc[nH]2)ccc1-c1ccc(C(=O)N2CCc3cc4c(cc32)C2(CCN(C)CC2)CO4)cc1` was -2.79%.
The value for `O=C(/C=C/c1ccc(Cl)cc1)NC1CCC(CN2CCC(c3c[nH]c4ccccc34)CC2)CC1` (stereo not given) was 0.07% and -1.03%; that for `COC(=O)CN(C(=O)/C=C/c1ccc(Cl)c(Cl)c1)C1CCC(CN2CCC(c3c[nH]c4ccccc34)CC2)CC1` (stereo not given) was 1.07%; that for `CCCCCCCc1cc(O)c2c(c1)OC(C)(C)c1ccncc1-2` was 1.49%.
`S=C(NCCc1ccc(Cl)cc1)NC1CCC(CN2CCC(c3c[nH]c4ccccc34)CC2)CC1` (stereo not given): the inhibition was 2.11% and -0.48%.
The value for `COc1ccc(CN2CCN(CCOC(c3ccccc3)c3ccc(Cl)cc3)CC2)c(O)c1` (stereo not given) was 9.85%.
The value for `O=C(Nc1cc(C(F)(F)F)cc(C(F)(F)F)c1)NC1CCC(CN2CCC(c3c[nH]c4ccccc34)CC2)CC1` (stereo not given) was -2.79% and 4.32%; that for `O=C(/C=C/c1ccc(Cl)c(Cl)c1)NCCC1CCC(N2CCC(c3c[nH]c4ccccc34)CC2)CC1` (stereo not given) was 6.03%; that for `O=C(NC1CCC(CN2CCC(c3c[nH]c4ccccc34)CC2)CC1)c1cc2ccccc2o1` (stereo not given) was 2.54%.
For the compound `COc1coc(C(=O)NC2CCN(CC3(c4ccc(Cl)cc4)CCC3)CC2)c1OC`, the inhibition was 4.7%.
The value for `O=C(Nc1cc(C(F)(F)F)cc(C(F)(F)F)c1)c1cc(Cl)ccc1O` was 7.09%.
The value for `O=C(NC1CCN(CCc2c[nH]c3ccc(F)cc23)CC1)c1ncc(-c2ccccc2)[nH]1` was 4.04%.
The value for `Cc1cc(NC(=O)[C@H](CC(C)C)Nc2ccc(C#N)c3ccccc23)ccc1F` was 0.56%; that for `CC(=O)N(Cc1ccccc1-c1ccc(CNCCc2ccccc2)cc1)C1CCN(Cc2ccccc2)CC1` was 2.55%; that for `COc1cccc(CC(C)NCC(O)c2cccc(Cl)c2)c1` (stereo not given) was 0.74%.
For `O=C(/C=C/C=C/c1ccccc1)NC1CCC(CN2CCC(c3c[nH]c4ccccc34)CC2)CC1` (stereo not given), the inhibition turned out to be 2.53%.

Broadly, the inhibition is the drop in the measured response relative to a control, in per cent.

Source of the values: ChEMBL document CHEMBL3433997, “St. Jude Leishmania screening dataset” (2016).
